# Measured values reported in the supplement of paper PMC3545927.
# The other results are listed elsewhere or left out. The true hit rate is not given.
# B1: HC1964 (peptide)
# chain: CAEITTPCSGAGNASASA
# B2: HC1863 (peptide)
# chain: CATTACSGSWAGNASASA
# B3: HC2495 (peptide)
# chain: CASHPCSAHLAGNASASA
# B4: FS-1080 (peptide)
# chain: CASHAVVARSAGNASASA
# B5: FS-897 (peptide)
# chain: CAWRCRVARSAGNASASA
# B6: HC768 (peptide)
# chain: CASPPVVPQSAGNASASA
# B7: FS-738 (peptide)
# chain: CAYLSRVARSAGNASASA
# B8: HC960 (peptide)
# chain: CAAPPPSWDQAGNASASA
# B9: HC536 (peptide)
# chain: CALVILNAASAGNASASA
# B10: HC2323 (peptide)
# chain: CAEAPCHRPSAGNASASA
# B11: HC1717 (peptide)
# chain: CAMESCSQHLAGNASASA
# B12: HC1891 (peptide)
# chain: CATTPCSDSWAGNASASA
# B13: HC1714 (peptide)
# chain: CAMEKCSQHLAGNASASA
# B14: HC899 (peptide)
# chain: CALPQDAVSRAGNASASA
# B15: FS-1466 (peptide)
# chain: CALSIRDARMAGNASASA
# B16: FS-599 (peptide)
# chain: CAIPARMKRAAGNASASA
# B17: FS-356 (peptide)
# chain: CALPARDKRKAGNASASA
# B18: HC1197 (peptide)
# chain: CALPAPNYTFAGNASASA
# B19: FS-136 (peptide)
# chain: CALSIRDKRKAGNASASA
# B20: HC562 (peptide)
# chain: CALPQRAYALAGNASASA
# B21: FS-254 (peptide)
# chain: CAIPARELRNAGNASASA
# B22: FS-1363 (peptide)
# chain: CALPQRLPRAAGNASASA
# B23: HC1498 (peptide)
# chain: CASLTERLYVAGNASASA
# B24: HC1937 (peptide)
# chain: CATTPCSGSSAGNASASA
# B25: HC574 (peptide)
# chain: CAMALTLSPYAGNASASA
# B26: HC478 (peptide)
# chain: CAGVEHRLEAAGNASASA
# B27: HC1486 (peptide)
# chain: CASDIRTEEAAGNASASA
# B28: FS-1026 (peptide)
# chain: CALPARDKRAAGNASASA
# B29: FS-54 (peptide)
# chain: CALPNREDRAAGNASASA
# B30: FS-1083 (peptide)
# chain: CASPIRTPRAAGNASASA
# B31: FS-1367 (peptide)
# chain: CALRMFERRSAGNASASA
# B32: FS-339 (peptide)
# chain: CAIPSGFRRSAGNASASA
# B33: FS-1282 (peptide)
# chain: CASRDRFRRSAGNASASA
# B34: FS-1088 (peptide)
# chain: CASRSLSRRSAGNASASA
# B35: HC1806 (peptide)
# chain: CADMMEECSQAGNASASA
# B36: HC345 (peptide)
# chain: CAAKVLVVLLAGNASASA
# B37: FS-1583 (peptide)
# chain: CAAKSRQRRQAGNASASA
# B38: FS-552 (peptide)
# chain: CANEKRQRRQAGNASASA
# B39: FS-304 (peptide)
# chain: CATHMRQMRSAGNASASA
# B40: FS-321 (peptide)
# chain: CAAKSRQMRSAGNASASA
# B41: HC1302 (peptide)
# chain: CAQALPVWARAGNASASA
# B42: HC284 (peptide)
# chain: CAATRDGKLPAGNASASA
# B43: HC1182 (peptide)
# chain: CATMRIVGPRAGNASASA
# B44: HC1873 (peptide)
# chain: CATTRCSGSWAGNASASA
# Target: furin, P09958
# Sequence (P09958 whole entry): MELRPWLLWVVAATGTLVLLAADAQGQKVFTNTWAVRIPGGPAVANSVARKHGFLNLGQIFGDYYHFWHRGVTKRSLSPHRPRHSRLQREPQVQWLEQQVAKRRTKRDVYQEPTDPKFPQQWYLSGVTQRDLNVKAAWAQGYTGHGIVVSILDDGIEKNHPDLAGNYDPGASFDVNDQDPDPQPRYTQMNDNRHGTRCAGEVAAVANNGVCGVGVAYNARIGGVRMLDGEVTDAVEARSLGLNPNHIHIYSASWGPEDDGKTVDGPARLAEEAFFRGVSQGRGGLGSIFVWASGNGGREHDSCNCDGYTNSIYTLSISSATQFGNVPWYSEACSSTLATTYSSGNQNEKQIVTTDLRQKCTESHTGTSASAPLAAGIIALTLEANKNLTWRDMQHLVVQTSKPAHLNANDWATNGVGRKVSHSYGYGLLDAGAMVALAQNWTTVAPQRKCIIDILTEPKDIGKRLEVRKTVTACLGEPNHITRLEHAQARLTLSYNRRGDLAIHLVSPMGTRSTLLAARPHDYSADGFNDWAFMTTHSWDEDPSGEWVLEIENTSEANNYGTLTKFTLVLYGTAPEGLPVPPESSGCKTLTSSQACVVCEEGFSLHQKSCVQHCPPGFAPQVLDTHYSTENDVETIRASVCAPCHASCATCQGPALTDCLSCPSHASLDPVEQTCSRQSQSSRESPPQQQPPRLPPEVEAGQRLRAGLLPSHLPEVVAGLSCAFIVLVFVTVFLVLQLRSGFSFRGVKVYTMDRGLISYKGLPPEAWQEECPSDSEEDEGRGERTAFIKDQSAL
# Experiment: furin cleavage Z-score vs untreated control; higher = more cleavage, active = 3.5 or more, inactive = 1 or less, 8 variable residues between constant flanks
# In short: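 The cleavage Z-score was derived for purified furin acting on 8-mer peptides held on magnetic beads and fused to a cDNA oligonucleotide. Digests lasted 7.5, 15 or 30 min at 1:10 enzyme:substrate in 50 mM HEPES pH 7.5 with CaCl2 and NaCl. Sequencing counts of released DNA, log-transformed against furin-free reactions, were lowess-adjusted and scaled by median absolute deviation.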
Sequence,furin cleavage Z-score (7.5 min),furin cleavage Z-score (15 min),furin cleavage Z-score (30 min)
B1,-1.53 (inactive),-0.885 (inactive),-1.78 (inactive)
B2,-0.8 (inactive),-0.656 (inactive),-0.444 (inactive)
B3,1.02,0.719 (inactive),0.0481 (inactive)
B4,4.85 (active),4.91 (active),5.66 (active)
B5,5.68 (active),5.73 (active),6.03 (active)
B6,-0.954 (inactive),0.785 (inactive),-0.882 (inactive)
B7,9.42 (active),9.32 (active),8.94 (active)
B8,-0.113 (inactive),-0.447 (inactive),-0.277 (inactive)
B9,1.04,-0.834 (inactive),0.192 (inactive)
B10,0.662 (inactive),-0.37 (inactive),-0.247 (inactive)
B11,0.437 (inactive),1.13,-0.426 (inactive)
B12,-1.12 (inactive),-0.376 (inactive),-2.36 (inactive)
B13,1.25,0.88 (inactive),0.181 (inactive)
B14,0.79 (inactive),-0.97 (inactive),-1.66 (inactive)
B15,-0.476 (inactive),0.981 (inactive),-0.151 (inactive)
B16,10.3 (active),9.08 (active),8.29 (active)
B17,3.1,4.69 (active),4.42 (active)
B18,0.169 (inactive),-0.15 (inactive),-0.727 (inactive)
B19,4.28 (active),3.15,5.72 (active)
B20,-0.111 (inactive),0.523 (inactive),0.909 (inactive)
B21,1.11,0.407 (inactive),-8.8e-05 (inactive)
B22,10.1 (active),7.22 (active),9.33 (active)

Sequence,furin cleavage Z-score (7.5 min),furin cleavage Z-score (15 min),furin cleavage Z-score (30 min)
B23,-0.595 (inactive),0.519 (inactive),0.245 (inactive)
B24,-1.48 (inactive),-0.199 (inactive),-0.0714 (inactive)
B25,-0.719 (inactive),-0.267 (inactive),0.328 (inactive)
B26,-0.376 (inactive),-1.52 (inactive),-2.05 (inactive)
B27,0.515 (inactive),-1.04 (inactive),-1.3 (inactive)
B28,9.51 (active),8.58 (active),8.12 (active)
B29,0.255 (inactive),-1.19 (inactive),-1.7 (inactive)
B30,4.85 (active),4.51 (active),4.42 (active)
B31,0.304 (inactive),-0.351 (inactive),0.543 (inactive)
B32,-0.371 (inactive),-1.96 (inactive),-0.569 (inactive)
B33,13 (active),12.2 (active),9.49 (active)
B34,8.82 (active),10.1 (active),7.4 (active)
B35,-0.946 (inactive),-0.28 (inactive),-0.569 (inactive)
B36,-0.548 (inactive),-0.603 (inactive),0.816 (inactive)
B37,9.65 (active),11 (active),7.11 (active)
B38,8.64 (active),9.03 (active),8.4 (active)
B39,5.44 (active),7.85 (active),7.29 (active)
B40,12.3 (active),12.5 (active),8.77 (active)
B41,-0.162 (inactive),0.223 (inactive),-0.716 (inactive)
B42,0.288 (inactive),-1.04 (inactive),0.353 (inactive)
B43,0.31 (inactive),1.38,0.463 (inactive)
B44,-2.28 (inactive),-0.493 (inactive),-0.341 (inactive)
